In PubChem BioAssay AID1508600 (Functional Genomics Laboratory (NCATS/FGL), 2020):
Screen size: about 53,000 sequences; about 3,700 (7%) were called active. This excerpt belongs to a sample that is enriched for actives. A number with no mark means an inactive call.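 How the source made its calls: active means gene knockdowns whose robust z-score for IL-1 alpha signal is at least 2 or at most -2, so actives lie on both sides; inactive means the rest.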

Assay: Components of the Cytosolic LPS Sensing Pathway: Gene Identification via Genome-wide siRNA Screen;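 further: robust z of the log signal after scaling to non-targeting control siRNA wells of the plate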
Details: RAW264.7 macrophages, IL-1a HTRF, actives lie on both sides, screened at 100 nM (by protocol), cells primed 5 h with Pam3CSK4 first
Method in brief: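 RAW264.7 mouse macrophages reverse-transfected with single siRNAs (100 nM final) for 48h, primed with Pam3CSK4 for 5 hours, then transfected with LipidA for 24 hour. Supernatant IL-1a read by HTRF; values normalized to negative-control median, log-transformed robust z-scores.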
In the case of CCCAGAAGAGGUUACAUUUTT against Cd200r4, the z-score is reported as 0.0312.
In the case of CGCAUAUAUGUGUGUCGCCTT against Tmem125, the z-score is reported as 0.256.
For GGACAUUGACGCAUAGGGATT against Arsa, the z-score was -0.232.
In the case of CCUCAACUGGUUCCCUAACTT against Spatc1, the z-score is reported as -1.73.
Work on GCUUCACAUGAAGCAACCUTT against Fam149b yielded a z-score of -0.102.
With GCAAGGACCAAAUUACAUATT against Itgb3bp the z-score was 2.45 (active).
For GGGUGACAUGGUGACCAUCTT against Matk, the z-score was 3.54 (active).
With GGUGGAAGAAGAAAUUGUCTT against Tpd52l2 the z-score was -2 (active).
GGAUCCUGGUCCAAACUUUTT against Atraid showed a z-score of -1.52.
Sequence CCGGAGCUUUAUUGACACGTT against Rbm19 has a z-score of 1.15.
For CGUGGACUUUAAGGAGCUGTT against Gdf7, the z-score was -0.299.
Work on GGAAGUAAUCAAUUUGGUGTT against Epm2aip1 yielded a z-score of 1.36.
For GGGACGACUCUUUCUUAUGTT against Olfr1264, the z-score was 0.822.
GGUAACUGGGAAUUGUGUUTT against Vti1a gave a z-score of 0.812.
GCAGAUCAGAAGAAAUUUGTT against Jmy showed a z-score of 1.22.
In the case of GGGUUUCCUUAUGAGAAAGTT against Mien1, the z-score is reported as -0.606.
In the case of GCUCCAAUAGCGUAUAUUATT against Pigt, the z-score is reported as -0.75.
With GGAUGGCAUGUCCUUCCAATT against Elf3 the z-score was 2.85 (active).
CCACCGGAAUGACAUAAUGTT against Klk11 showed a z-score of -0.578.
Work on GGGAAACACCUGGGUGCUUTT against Ctrl yielded a z-score of -1.07.
Sequence GGCGGUAACCACUUUCACGTT against Mycn has a z-score of -0.567.
For GCAUGGGCAUAACCGAAAGTT against Rex2, the z-score was -0.332.
Sequence GGAAAAACUGAAACAGUUUTT against Eif3a has a z-score of 1.06.
Work on CCUGCUCUAUGGCAGAACGTT against Nkx2-4 yielded a z-score of 0.992.
For CCCAUGUACCACUUUGUCATT against Olfr430, the z-score was -2.05 (active).
For GGGUUAGCCAGAGCUCUAATT against N4bp2l1, the z-score was 3.03 (active).
For GGACCAGUUAUCCUCACUGTT against Eapp, the z-score was -0.514.
In the case of GGACCAGGGCAAAAUAUGATT against Pate6, the z-score is reported as 0.727.
With GCGGAACAUCUUAGCUUAATT against Perm1 the z-score was -0.111.
With GGCAAUAUGUCGUAUGUAATT against Sfmbt2 the z-score was -2.13 (active).
GGGAAAGACCAUGUUUGUATT against Ttbk2 gave a z-score of 0.493.
Sequence GGCAAGGAUGAUGUCUUCGTT against Upk1a has a z-score of -1.33.
For GGAACUCUUUUCCUAAAAUTT against Slco1a5, the z-score was -0.838.
Work on GGCGAAAGUGCUUUUCCUGTT against Gbp8 yielded a z-score of 1.03.
In the case of GGCUGUUACAUUCUAUAUUTT against Kif5c, the z-score is reported as -0.13.
With GCACAACAUACCCUGUGGUTT against Syn1 the z-score was -2.72 (active).
For GCCUGAUAGUGGUGGACAGTT against Tmem45a2, the z-score was 3.29 (active).
In the case of GAAAAAAUGCCAGCUGUGGTT against Sec61b, the z-score is reported as 0.379.
GUAAUUCACAGCCUCUCCGTT against Pitx3 showed a z-score of 1.03.
GGACCGCUUCAACAGUAUGTT against Tcfl5 gave a z-score of -0.525.
Work on “GGAGGUUUUCCGAAGUAUUTT against Pnpt1” yielded a z-score of 1.2.
With GCCAGAUCUGUUAACCGCCTT against Gzmk the z-score was 2.15 (active).
In the case of CGAAAAAAAUCCAAGUCAATT against Akap12, the z-score is reported as -0.28.
GCCACUGUACCUUAUUGGUTT against Msrb1 showed a z-score of 0.331.
Sequence GGAAUUUGUGGAAACAGGATT against Tnfaip3 has a z-score of -0.441.
GCCAGAAAAGUACCACCAGTT against Slc35f4 gave a z-score of -1.15.
GCUACAGGAUUUAUACAUGTT against Dhx29 gave a z-score of 0.865.
Sequence CCAGCACGCUGAAGUCUGATT against Adam19 has a z-score of 1.21.
In the case of CCUGCAUCGUACGCUACUUTT against Pcgf2, the z-score is reported as -1.83.
For GCUAAUGAUUUCCGCUUUGTT against Tyw1, the z-score was 0.367.
GGCAUAUGCACUUUAUUUCTT against Cep97 showed a z-score of -0.339.
For GGCAGGUUUAACUUUAAUGTT against Cacna1e, the z-score was 3.59 (active).
Work on GCACAGAGGUCAGUUAAAGTT against St8sia3 yielded a z-score of 1.
For GAUUUUUCAAAUCUUUGGCTT against Plac8, the z-score was -1.52.
GCCAUUGCUAGUAAUUCUUTT against Vkorc1l1 showed a z-score of 0.444.
With GGCUCCUCAUUACCUCUACTT against Rrp7a the z-score was 0.233.
Sequence GGGUUAGCAACUUCAAAUATT against Zmynd19 has a z-score of 0.996.
In the case of GGCAGAAAAGAUGGAAAAUTT against Evi5l, the z-score is reported as -2.1 (active).
For GGAAACCCAAUAUCAAACUTT against Rnf138, the z-score was 0.252.
GGAAACCAGAAAAACUGAATT against Parg gave a z-score of 0.653.
Sequence GGCAUCUUCCUUUAAAAAGTT against Gar1 has a z-score of -0.708.
GGUAGAUGAUAAUUUCACUTT against 4930595M18Rik gave a z-score of -0.894.
CCGAUUAGAAAAGACCAAATT against Ccdc25 gave a z-score of 0.727.
Sequence GAUUUCUAUACAGCCUAUCTT against Olfr799 has a z-score of 0.312.
In the case of GCACAACAUCCCAGAUAAATT against Ankrd55, the z-score is reported as 0.338.
GGCUGGUCUCCAAACCCAATT against F13b gave a z-score of 0.229.
For GCAGAACCGCCAACCAACATT against Smarcc2, the z-score was -2.03 (active).
Work on GGCUCCUAGCUGUUUCAGUTT against Hormad1 yielded a z-score of -1.62.
GGAAAUGAAUGGAAAUAGUTT against Ino80c gave a z-score of -0.192.
GGAACUCCAACAGGACUUUTT against Slc26a9 showed a z-score of -0.565.
Sequence GGAGAUGAAGCUCUGGAUATT against Spock2 has a z-score of 0.132.
In the case of GGCACUUCAACAGCAGUUATT against Cep295, the z-score is reported as -1.27.
With GGCAGACAACUUCUACCAATT against Crim1 the z-score was 2.52 (active).
With GGAGGUAAAGGAAAACUCUTT against Fmo1 the z-score was 0.27.
GGAGAUUUACUGCUCGCUGTT against Pik3r6 showed a z-score of 0.0343.
For CCAACGAAGCCAAUAAAUGTT against Pmis2, the z-score was -2.12 (active).
For GCUACUAAGCACCUAGAGATT against Fxr2, the z-score was -0.932.
GGUCUUCUUCUUCAAAGCUTT against Mrpl46 showed a z-score of -1.27.
With CCAUCCUUCCGAAAGACGATT against Lcn10 the z-score was 0.465.
GGUAUUCUGGCAAGACCACTT against Aatf gave a z-score of 1.31.
In the case of GCCUUAUGGUUUUGUAUUUTT against Nap1l1, the z-score is reported as -2.38 (active).
For GGAAAUACCCACCUUAUACTT against Efhc2, the z-score was 2.51 (active).
GGUAUUUUGACAGAGUCGATT against Add1 gave a z-score of -1.24.
For GCUUUACCUGCAUAUUCCATT against Nradd, the z-score was -2.04 (active).
Sequence GGGAUGAAGUCCUGGAUAATT against Atp6v1g1 has a z-score of -0.953.
In the case of GGAAGCCUACCUUUAUAUUTT against Slc2a3, the z-score is reported as 0.458.
In the case of GACCACUUCCUUCUAUGCCTT against Slc35c1, the z-score is reported as -2.07 (active).
Work on GCGAAUUACUAUGUACCUATT against Sqor yielded a z-score of 1.75.
In the case of GCAUCAUUUUAACACUUCUTT against Tubd1, the z-score is reported as -0.0435.
Work on GGAGCCAGUGACAAUAAAUTT against Mtag2 yielded a z-score of -1.1.
With GGUGAUCGUGGUGUGGAACTT against Extl2 the z-score was 0.941.
GGAGACUGGAGAGCAAAAUTT against Krt18 gave a z-score of -1.44.
For GCGAAGACGGAAGCAUAUUTT against Emc8, the z-score was 0.12.
In the case of GGAUUUGUUUUCACCAAGATT against Dmd, the z-score is reported as 0.3.
GGGAUAGCUGUCACCUUCUTT against Rad9a gave a z-score of -0.742.
In the case of GGAGCAACUACAAACAUCUTT against Acss2, the z-score is reported as 2.35 (active).
GGUCUCAGUUUCUCAGAAUTT against Siglece gave a z-score of -1.62.
GCCUUAACCACAAUUAAAATT against Etfrf1 gave a z-score of -0.578.
With GGCUUUUUCUACAUGCGCCTT against Olfr1104 the z-score was -0.236.
GGCUUCAAAGGCAAAGUUCTT against Fbf1 showed a z-score of -1.5.
Work on CCCGAGAUGAGGAACUUUUTT against Ndnf yielded a z-score of -0.359.
For GGGACUAAGAUGAAGCUGATT against Fam43a, the z-score was -2.18 (active).
For GCCGAGAGAGCCAAUACAATT against Tbc1d16, the z-score was 0.248.
With CCGCUGAAAAUGGAAGUUATT against Mrgprb4 the z-score was -2.21 (active).
CCAUUGAAUCAGUUGAAGUTT against Slc5a7 gave a z-score of 1.21.
With GGAAGAAACGGAGACUCAATT against Dpf1 the z-score was 0.052.
GGUGGAAGAUGAGAAAGAGTT against Tmem139 gave a z-score of -1.21.
In the case of GCUUGGACCAUAAAUACUGTT against Senp5, the z-score is reported as 0.051.
